For 49 molecules, activation results are on record in PubChem BioAssay AID743287 (Broad Institute, 2014).

Structures are written as SMILES. The campaign covered roughly 370,000 compounds. About 2,300 (0.62%) were called active.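 How the source made its calls: active means lowest replicate activation of at least 40%, so every replicate reaches that level; inactive means the rest.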 The full list was thinned out, with actives kept by preference.

The assay is described as follows: GLuc luminescence reporter in INS-1E cells, primary screen for activators of glucose-dependent secretion of insulin (AID 743287).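 Further: 0% = median of neutral control wells and 100% = median of IBMX positive control wells.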 The following applies: INS-1E GLuc reporter insulin secretion, 2-3 h, at 16.6 µM, hits give high values.
As for `CC(C)NC(=O)N(C)C[C@H]1Oc2ccc(N(C)C)cc2CC(=O)N(C)C[C@@H]1C`, the activation is 0.073% (inactive). On to `C/C=C/c1ccc2c(c1)O[C@H](CN(C)C)[C@H](C)CN([C@H](C)CO)S2(=O)=O`, for which the activation was 14.9% (inactive). Consider `O=C(NCC[C@@H]1CC[C@H](NC(=O)C2CCCCC2)[C@@H](CO)O1)Nc1ccc(Cl)cc1`, for which the activation is -11.1% (inactive).

For the molecule `O=C(CN1CCCCC1)Nc1ccccc1C(=O)NC1CC1`, the activation was 22.4% (inactive). On to `CC(C)(C(=O)N1CCC1(C)C(=O)NS(=O)(=O)c1ccc(Br)cc1)c1ccccc1` (centres undefined), for which the activation is 41.5% (active). For `COc1ccc(NC(=O)C2Cc3c(-c4cccc(NC(C)=O)c4)ccnc3O2)cc1OC` (centres undefined) the value was -7.03% (inactive).

For `COc1ccc(/C=C/C2=CC(C)(C)NC(=S)N2)c(OC)c1`, the activation was -2.56% (inactive). For `COc1cccc(C#Cc2cnc3c(c2)C(=O)N([C@H](C)CO)C[C@@H](C)[C@@H](CN(C)C(=O)C2CCC2)O3)c1` the value was -5.49% (inactive); for `COc1cc(/C=N/NC(=O)Nc2ccccc2)ccc1OCCOc1ccccc1C`, 169% (active); for `CCCNC(=O)N(C)C[C@H]1Oc2cc(C3=CCCCC3)ccc2S(=O)(=O)N([C@H](C)CO)C[C@H]1C`, -12.1% (inactive). For `CCOC(=O)Cn1c(=O)n(Cc2ccc(OC)cc2)c(=O)c2cccnc21` the value was 46.4% (active).

Consider `O=C(Nc1cc(F)ccc1F)N1CCCCN2[C@H](CO)[C@@H](c3ccc(-c4cccnc4)cc3)[C@@H]2C1`, for which the activation is -2.5% (inactive). As to `CC(C)CC#Cc1ccc2c(c1)O[C@H](CN(C)Cc1cccnc1)[C@H](C)CN([C@@H](C)CO)S2(=O)=O`, the activation is -26.2% (inactive). As to `Cc1cc(Br)ccc1NC(=S)NC1CCCC1`, the activation was 46.8% (active). On to `Cc1ccc(-c2cc(C(=O)Nc3nn[nH]n3)c3ccccc3n2)c(C)c1`, for which the activation was 63.4% (active). As for `COc1ccc(OC)c(NC(=O)c2cnn(-c3ccccc3Cl)c2NC(=O)c2ccco2)c1`, the figure is -0.082% (inactive). With `C[C@H](CO)N1C[C@H](C)[C@@H](CN(C)CC2CC2)Oc2ccc(NS(=O)(=O)c3cn(C)cn3)cc2CC1=O`, the activation is 9.55% (inactive). For `CCc1nc2c(OCc3ccc(F)c(F)c3)cccn2c1N(C)C(=O)c1ccco1` the value was -1.95% (inactive). As to `COc1ccc(CCNC(=O)CCC(=O)NC2CCCCC2)cc1OC`, the activation was -1.71% (inactive). `CCC(=O)N1CCC2(CC1)CN(Cc1cc(F)ccc1F)[C@@H](CO)c1c2c2ccc(OC)cc2n1C`: the activation was -0.065% (inactive). As for `CCCC#Cc1ccc([C@H]2[C@H]3CN(C(=O)Nc4cccc(F)c4)CC(=O)N3[C@H]2CO)cc1`, the figure is -20.8% (inactive). As for `Cc1ccnc(NS(=O)(=O)c2ccc(NC(=O)c3oc4ccccc4c3C)cc2)n1`, the figure is -7.58% (inactive). Consider `COc1cccc(C#Cc2ccc([C@@H]3[C@H]4CN(C(=O)Cc5ccccc5)CC(=O)N4[C@H]3CO)cc2)c1`, for which the activation is 6.19% (inactive). As for `COc1cc2c(cc1OC)/C(=C/C(=O)c1ccc(NC(C)=O)cc1)NCC2`, the figure is 70% (active); as for `C[C@@H]1CN([C@H](C)CO)S(=O)(=O)c2ccc(C3=CCCC3)cc2O[C@H]1CN(C)C(=O)CC1CC1`, -5.57% (inactive); as for `Cc1cccc(C)c1NC(=O)C1CCCN1C(=O)OC(C)(C)C` (centres undefined), 2.21% (inactive). With `NC[C@H](Cc1ccccc1)NCCc1cc(C(F)(F)F)cc(C(F)(F)F)c1`, the activation is 143% (active). Regarding `CN1C(=O)c2cc(NC(=O)c3ccno3)ccc2OC[C@H]2O[C@@H](CC(=O)NCC(F)(F)F)CC[C@@H]21`, the activation is 19.2% (inactive). For `C[C@H](CO)N1C[C@H](C)[C@@H](CN(C)C(=O)Nc2cc(F)ccc2F)Oc2cc(C#CC3CC3)ccc2S1(=O)=O` the value was -8.09% (inactive); for `COc1ccc2oc(=O)c(C(=O)NCc3ccccn3)cc2c1`, 70.8% (active); for `COc1cccc(CNC(=O)[C@@H]2[C@@H](CO)[C@@H]3Cn4c(ccc(-c5cccnc5)c4=O)[C@@H]3N2C)c1`, -0.31% (inactive). With `C[C@@H]1CN([C@H](C)CO)C(=O)c2cc(NS(=O)(=O)c3cccs3)ccc2O[C@@H](C)CCCCO[C@@H]1CN(C)C(=O)c1ccncc1`, the activation was -1.55% (inactive). As for `COCCNc1nc(N)c([N+](=O)[O-])c(NCCO)n1`, the figure is 17.8% (inactive). As for `CNC[C@H]1Oc2cc(C#CCOC)ccc2S(=O)(=O)N([C@@H](C)CO)C[C@H]1C`, the activation was 4.43% (inactive). As for `Cc1nc2ccccc2nc(=O)c1NNc1ccc([N+](=O)[O-])cc1`, the figure is -4.75% (inactive). Consider `CCCCCc1c(Cc2ccccc2)ncn1CCc1ccccc1OC`, for which the activation is 70% (active).

In the case of `COc1ccc2c3c([nH]c2c1)[C@H](CO)N(C(=O)Nc1ccc(F)cc1)CC31CCN(C(=O)Nc2c(C)noc2C)CC1`, the activation is -8.35% (inactive). As for `C=CCN=C1NC(c2cccc(C(F)(F)F)c2)C(C(=O)OC)=C(C)N1C` (centres undefined), the figure is -3.97% (inactive); as for `O=C(Nc1ccccc1F)N1CC(=O)N2[C@H](CO)[C@H](c3ccc(C#CC4CC4)cc3)[C@@H]2C1`, -9.47% (inactive).

With `COc1ccc(C2CC(=O)Nc3sc(=N)c4c(N)c(C#N)c(N)nc4c32)cc1OC` (centres undefined), the activation is 70.3% (active). As for `CC(C)NC(=O)N(C)C[C@H]1Oc2ccc(NS(C)(=O)=O)cc2C(=O)N(C)C[C@@H]1C`, the figure is -0.922% (inactive). Consider `C=CCn1c(SCc2ccccc2)nc2c1c(=O)[nH]c(=O)n2C`, for which the activation was 52% (active). `COc1ccc2c3c(n(C)c2c1)[C@H](CO)N(C(=O)c1ccncc1)CC31CCN(CC2CC2)CC1`: the activation was 14.2% (inactive). For `COc1ccc(/C=C2/C(=O)OCc3cc(OC)c(OC)cc32)c(OC)c1`, the activation is 90.1% (active).

As for `O=C(Cc1ccncc1)N1CC[C@@H]2[C@@H](CO)Nc3ccc(C4=CCCCC4)cc3[C@@H]21`, the activation was 8.52% (inactive). For `CCC(=O)N1C[C@H](C)[C@H](OC)CN(C)C(=O)c2ccc(NC(=O)Nc3ccc(Cl)cc3)cc2OC[C@H]1C` the value was -31.9% (inactive). As for `CN(CCc1cnn(C)c1)Cc1cn(C)nc1-c1ccccc1F`, the figure is -1.92% (inactive); as for `CCOc1ccc(CCNC(=O)COC(=O)c2c(OC)cccc2OC)cc1OCC`, 19.6% (inactive).

Regarding `CC(=O)Nc1ccc(NC(=O)C2CCCN2S(=O)(=O)c2cccc(C(F)(F)F)c2)cc1` (centres undefined), the activation is -4.8% (inactive).
